Hits are enriched below; roughly 5.7% of the tested compounds scored in any of these assays.
hcDAF12 agonist – H. contortus DAF-12 nuclear receptor activators, primary screen, cell-based, luminescence, HEK293, lit1-tk-luc reporter; AID 652067, 2013; 1.4% of 370,000 active; activation, % at 6.8 µM; HEK293 hcDAF-12 lit1-tk-luc reporter; 0% DMSO, 100% Δ7-dafachronic acid;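 active means activation above the mean of all tested compounds plus 3 SD, cut at about 5.5% in these data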
hgDAF12 agonist – H. glycines DAF-12 receptor agonists, primary screen, cell-based, luminescence, HEK293, GAL4 fusion, UAS-luciferase. HEK293 GAL4-hgDAF12 UAS-luciferase reporter, agonist luminescence; normalized to butyrate control. activation, % at 6.8 µM. 1.8% of 370,000 active;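 active means activation above a cutoff set at the mean of all screened compounds plus 3 SD, cut at about 10% in these data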
DAX1 inh-1 – DAX1 (NR0B1) inhibitors, primary screen, cell-based, HEK293, Gal4-DAX1, luciferase luminescence. Nuclear receptor subfamily 0 group B member 1 (Homo sapiens), P51843. HEK293 Gal4-DAX1 luciferase reporter. inhibition, % at 6.75 µM. 0.99% of 340,000 active. AID 504766, 2011;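 active means inhibition above the mean over all tested compounds plus 3 SD, cut at about 4.2% in these data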;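 further: inhibition shows as a rise in luminescence from relieved DAX1 repression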
Target sequence (P51843 207-470 limits assumed): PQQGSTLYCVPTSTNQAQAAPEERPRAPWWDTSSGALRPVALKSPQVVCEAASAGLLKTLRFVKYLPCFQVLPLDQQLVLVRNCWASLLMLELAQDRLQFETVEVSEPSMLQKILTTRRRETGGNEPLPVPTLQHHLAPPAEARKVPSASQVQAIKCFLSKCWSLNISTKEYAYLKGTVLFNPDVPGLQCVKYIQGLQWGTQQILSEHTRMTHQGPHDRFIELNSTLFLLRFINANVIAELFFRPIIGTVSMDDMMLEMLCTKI
ssDAF-12 act – S. stercoralis DAF-12 nuclear receptor activators, primary screen, cell-based, luminescence, HEK293, GRIP1 co-expression, lit1-tk-luc | AID 652126, 2013 | HEK293 ssDAF-12/GRIP1 lit1-tk-luc reporter; % of 3 µM dafachronic acid response | activation, % at 6.8 µM | 1% of 370,000 active;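 active means activation above the mean over all tested compounds plus 3 SD, cut at about 0.9% in these data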
DAX1 inh-2 – DAX1 (NR0B1) inhibitors on StAR promoter, primary screen, cell-based, luminescence, SF-1 (NR5A1), full-length DAX-1; AID 652010, 2013; 1.1% of 370,000 active; inhibition, % at 6.8 µM; HEK293T StAR-luciferase reporter, SF-1/DAX-1 repression relief;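 active means inhibition above the mean over all tested compounds plus 3 SD, cut at about 3.6% in these data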;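 further: higher inhibition means more luminescence from relief of DAX-1 repression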
AHR act – AHR activators, primary screen, cell-based, luminescence, luciferase reporter, human. activation, % at 5 µM. Aryl hydrocarbon receptor (Homo sapiens), P35869. AHR-responsive luciferase reporter cells. 2.5% of 320,000 active; in the data active means activation above about 47%
DAX1 inh confirm – DAX1 (NR0B1) inhibitors relieving SF-1 repression, confirmation, cell-based, luminescence, HEK293T, full-length DAX-1, SF-1 activated StAR promoter | shares compounds with DAX1 inh-2 | HEK293T StAR-promoter luciferase reporter, SF-1/DAX-1 repression | inhibition, % at 6.8 µM | 87% of 2,400 active;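 active means inhibition above the average of every tested compound plus 3 SD, cut at about 3.8% in these data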
SF1 mutant ctr – StAR reporter signal changes without DAX1, counter-screen for DAX1 inhibitor project, cell-based, luminescence, AF-2 mutant SF-1, transactivation; AID 652136, 2013; 78% of 2,400 active; inhibition, % at 6.8 µM; HEK293 StAR-luciferase, SF-1 AF2 mutant; shares compounds with DAX1 inh-2;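 active means inhibition above the mean of all tested compounds plus 3 SD, cut at about 3% in these data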
LXR ag – LXR agonists, Gal4 luciferase reporter, confirmation, counter-screen for hcDAF-12 agonist project, cell-based, luminescence, HEK293, H. contortus campaign. shares compounds with hcDAF12 agonist. HEK293 Gal4-LXR tk-luc reporter, 24 h; normalized: DMSO 0%, positive control 100%. activation, % at 6.8 µM. 3,400 tested, under 10 active;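 active means mean percent activation of the reporter above a cutoff set as the average over tested compounds plus their standard deviation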
hcDAF12 ag – H. contortus DAF-12 receptor agonists, confirmation, cell-based, luminescence, HEK293, lit1-tk-luc, triplicate | 61% of 3,400 active | activation, % at 6.8 µM | shares compounds with hcDAF12 agonist | HEK293 hcDAF-12 lit1-tk-luc reporter; % of Δ7-dafachronic acid response;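 active means mean activation across triplicate tests above the threshold derived from the earlier primary screen, cut at about 5.5% in these data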
A number is an active result; n = inactive; x = no result given.

SMILES	hcDAF12 agonist	hgDAF12 agonist	DAX1 inh-1	ssDAF-12 act	DAX1 inh-2	AHR act	DAX1 inh confirm	SF1 mutant ctr	LXR ag	hcDAF12 ag
CCOc1ccc(OCc2cccc(C(=O)O)c2)cc1	8.8	11	n	1.0	6.6	n	15	7.9	n	15
Cc1cccc(NC(=O)C2CCN(C(=O)c3ccc(Cl)cc3)CC2)n1	n	n	n	n	n	n	x	x	x	x
O=C1NC(=O)C(=Cc2ccc(Cl)c(Cl)c2)S1	n	n	n	n	n	x	x	x	x	x
O=C(Nc1ccc(N2CCCC2)cc1)c1cccc(F)c1	8.8	11	n	n	4.6	n	10	n	n	5.7
Cc1ccc2nc(CSc3nc(C)ccc3C#N)[nH]c2c1	19	18	n	1.4	6.0	n	16	6.2	n	26
CCc1noc(C)c1C(=O)NCCc1ccccc1	n	n	n	n	5.3	n	6.1	4.8	x	x
CCCc1ccc2oc(C(=O)NCCCN3CCOCC3)c(C)c2c1	n	n	n	n	n	n	x	x	x	x
Cc1ccc(Nc2nc(-c3ccncc3)nc3ccccc23)cc1	n	n	x	n	n	n	x	x	x	x
CC(=O)c1ccc(NC(=S)N2CCCC2)cc1	n	n	n	n	5.1	x	n	n	x	x
COc1ccc(OC)c(/C=C/C(=O)c2ccc(Cl)cc2)c1	n	n	n	n	n	n	x	x	x	x
COC(=O)CNc1c(-c2ccccn2)nc2ccc(Br)cn12	7.8	n	n	n	4.9	62	12	6.2	n	6.2
CCC(=O)Nc1ccc(-c2ccc(N3CCC(C)CC3)nn2)cc1	x	x	n	x	x	n	x	x	x	x
c1ccc(-c2cn3c(n2)-c2ccccc2C3)cc1	21	15	n	3.8	5.7	n	11	5.8	n	22
CCN(Cc1ccccc1)C(=O)CCc1nc(CN2CCN(C(=O)c3ccc([N+](=O)[O-])cc3)CC2)no1	n	n	n	n	n	n	x	x	x	x
Cc1ccc(NC(=O)c2ccc(OCC3CCCO3)cc2)nc1 (stereo not drawn)	n	12	n	n	8.3	n	6.7	3.3	x	x
O=C(Cc1cccc(F)c1)Nc1ccc2c(c1)CCC2	n	n	n	n	n	n	x	x	x	x
CC(C)(C)NC(=O)NC(=O)COc1ccc(Br)cc1Br	6.6	17	n	n	7.5	n	18	6.0	n	9.5
Cc1ccc(-n2[nH]c3c4c(ccc3c2=O)C(=O)c2ccccc2C4=O)cc1	n	n	n	n	n	n	x	x	x	x
COc1ccc(OC)c(Nc2cc(C)nc3nc(C)nn23)c1	n	n	n	n	n	n	x	x	x	x
